Measurements from ChEMBL document CHEMBL2218924, “A broad activity screen in support of a chemogenomic map for kinase signalling research and drug discovery” (Biochem J, 2013).

Key:
[1] = molecular target: T1, Ephrin type-A receptor 3 (Homo sapiens) (UniProt P29320); settings: at 10 µM
T1 sequence (whole entry): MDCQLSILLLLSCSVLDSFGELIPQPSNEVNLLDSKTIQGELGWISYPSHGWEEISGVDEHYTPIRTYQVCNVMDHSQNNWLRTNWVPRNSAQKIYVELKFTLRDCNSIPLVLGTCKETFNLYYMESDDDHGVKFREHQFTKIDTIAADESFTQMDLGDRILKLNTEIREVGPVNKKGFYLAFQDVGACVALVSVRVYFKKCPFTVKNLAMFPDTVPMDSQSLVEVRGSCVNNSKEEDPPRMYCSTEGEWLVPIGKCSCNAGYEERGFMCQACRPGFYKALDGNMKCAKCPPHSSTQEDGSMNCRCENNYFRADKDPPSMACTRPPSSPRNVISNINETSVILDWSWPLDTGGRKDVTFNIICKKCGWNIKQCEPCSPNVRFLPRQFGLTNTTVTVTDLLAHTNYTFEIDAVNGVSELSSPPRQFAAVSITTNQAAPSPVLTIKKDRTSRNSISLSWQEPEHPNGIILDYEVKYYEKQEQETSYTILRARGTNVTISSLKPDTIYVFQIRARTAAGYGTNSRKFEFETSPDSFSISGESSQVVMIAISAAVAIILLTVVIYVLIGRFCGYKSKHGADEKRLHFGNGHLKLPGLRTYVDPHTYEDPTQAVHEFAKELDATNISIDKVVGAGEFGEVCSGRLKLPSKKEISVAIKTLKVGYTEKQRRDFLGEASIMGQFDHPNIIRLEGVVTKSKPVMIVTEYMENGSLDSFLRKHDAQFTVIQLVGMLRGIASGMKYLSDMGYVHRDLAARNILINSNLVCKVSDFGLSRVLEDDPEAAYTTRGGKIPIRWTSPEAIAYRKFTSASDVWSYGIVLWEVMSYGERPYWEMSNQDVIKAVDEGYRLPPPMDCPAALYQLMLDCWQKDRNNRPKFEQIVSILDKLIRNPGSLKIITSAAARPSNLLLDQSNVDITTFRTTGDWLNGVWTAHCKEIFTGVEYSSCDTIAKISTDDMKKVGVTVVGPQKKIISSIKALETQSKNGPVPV

[2] = molecular target: Ephrin type-A receptor 4 (Homo sapiens) (UniProt P54764); settings: at 1 µM
Chain of Ephrin type-A receptor 4 (Homo sapiens) (P54764 whole entry): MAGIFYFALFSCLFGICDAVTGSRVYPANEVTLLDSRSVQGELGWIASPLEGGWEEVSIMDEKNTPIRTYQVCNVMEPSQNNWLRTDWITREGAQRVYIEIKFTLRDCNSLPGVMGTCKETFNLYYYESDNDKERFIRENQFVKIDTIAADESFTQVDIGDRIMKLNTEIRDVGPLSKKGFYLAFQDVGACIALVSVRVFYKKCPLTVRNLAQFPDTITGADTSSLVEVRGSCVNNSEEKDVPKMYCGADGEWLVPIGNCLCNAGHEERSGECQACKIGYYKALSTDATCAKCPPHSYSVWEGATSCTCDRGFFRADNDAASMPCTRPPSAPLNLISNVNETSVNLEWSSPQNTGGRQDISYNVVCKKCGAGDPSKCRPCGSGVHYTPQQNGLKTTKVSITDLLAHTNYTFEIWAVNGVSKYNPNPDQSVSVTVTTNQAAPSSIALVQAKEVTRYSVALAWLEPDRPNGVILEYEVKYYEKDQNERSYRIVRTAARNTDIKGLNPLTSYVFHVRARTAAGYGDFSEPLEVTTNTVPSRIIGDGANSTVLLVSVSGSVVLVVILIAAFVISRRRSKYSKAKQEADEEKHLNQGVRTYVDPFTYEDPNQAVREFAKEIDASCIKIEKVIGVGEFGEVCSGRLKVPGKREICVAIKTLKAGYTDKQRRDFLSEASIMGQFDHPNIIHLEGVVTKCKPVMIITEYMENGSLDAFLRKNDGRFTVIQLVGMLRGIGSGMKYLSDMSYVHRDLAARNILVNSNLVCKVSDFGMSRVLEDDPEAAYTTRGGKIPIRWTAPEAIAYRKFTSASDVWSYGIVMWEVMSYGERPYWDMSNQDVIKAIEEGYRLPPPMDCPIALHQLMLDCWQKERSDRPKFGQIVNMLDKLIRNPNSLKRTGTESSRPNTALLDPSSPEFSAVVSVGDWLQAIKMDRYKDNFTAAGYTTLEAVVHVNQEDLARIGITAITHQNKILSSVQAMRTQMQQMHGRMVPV

[3] = molecular target: Ephrin type-A receptor 4 (Homo sapiens) (UniProt P54764); settings: at 10 µM
[4] = molecular target: Ephrin type-A receptor 7 (Homo sapiens) (UniProt Q15375); settings: at 1 µM
Chain of Ephrin type-A receptor 7 (Homo sapiens) (Q15375 28-998 limits assumed): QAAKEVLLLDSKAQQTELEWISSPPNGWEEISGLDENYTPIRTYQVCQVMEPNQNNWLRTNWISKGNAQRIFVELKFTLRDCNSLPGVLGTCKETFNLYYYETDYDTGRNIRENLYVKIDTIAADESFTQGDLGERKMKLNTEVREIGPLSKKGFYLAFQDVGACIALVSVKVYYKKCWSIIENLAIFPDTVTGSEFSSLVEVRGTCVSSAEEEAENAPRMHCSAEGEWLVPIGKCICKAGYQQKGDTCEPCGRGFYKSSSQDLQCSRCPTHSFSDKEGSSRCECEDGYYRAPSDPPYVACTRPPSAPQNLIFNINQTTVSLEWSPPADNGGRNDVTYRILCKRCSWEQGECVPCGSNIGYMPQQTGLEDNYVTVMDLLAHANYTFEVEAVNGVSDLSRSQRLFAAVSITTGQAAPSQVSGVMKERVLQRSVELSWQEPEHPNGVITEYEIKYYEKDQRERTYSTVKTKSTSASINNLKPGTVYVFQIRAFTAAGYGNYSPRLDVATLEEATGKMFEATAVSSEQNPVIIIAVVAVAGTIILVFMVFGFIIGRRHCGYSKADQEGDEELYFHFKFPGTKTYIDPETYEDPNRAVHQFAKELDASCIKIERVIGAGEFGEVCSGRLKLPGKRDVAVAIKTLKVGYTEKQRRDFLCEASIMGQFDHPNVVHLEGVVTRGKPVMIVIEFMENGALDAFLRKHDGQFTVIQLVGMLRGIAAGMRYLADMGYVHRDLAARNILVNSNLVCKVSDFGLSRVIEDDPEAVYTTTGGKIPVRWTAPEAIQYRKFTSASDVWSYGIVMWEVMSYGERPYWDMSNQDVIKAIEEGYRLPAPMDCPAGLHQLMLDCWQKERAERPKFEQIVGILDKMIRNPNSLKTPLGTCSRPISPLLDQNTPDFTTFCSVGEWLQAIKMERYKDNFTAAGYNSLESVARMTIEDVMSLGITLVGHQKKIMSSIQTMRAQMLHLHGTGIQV

[5] = molecular target: Ephrin type-A receptor 7 (Homo sapiens) (UniProt Q15375); settings: at 10 µM
[6] = molecular target: T2, Ephrin type-A receptor 8 (Homo sapiens) (UniProt P29322); settings: at 1 µM
T2 sequence (whole entry): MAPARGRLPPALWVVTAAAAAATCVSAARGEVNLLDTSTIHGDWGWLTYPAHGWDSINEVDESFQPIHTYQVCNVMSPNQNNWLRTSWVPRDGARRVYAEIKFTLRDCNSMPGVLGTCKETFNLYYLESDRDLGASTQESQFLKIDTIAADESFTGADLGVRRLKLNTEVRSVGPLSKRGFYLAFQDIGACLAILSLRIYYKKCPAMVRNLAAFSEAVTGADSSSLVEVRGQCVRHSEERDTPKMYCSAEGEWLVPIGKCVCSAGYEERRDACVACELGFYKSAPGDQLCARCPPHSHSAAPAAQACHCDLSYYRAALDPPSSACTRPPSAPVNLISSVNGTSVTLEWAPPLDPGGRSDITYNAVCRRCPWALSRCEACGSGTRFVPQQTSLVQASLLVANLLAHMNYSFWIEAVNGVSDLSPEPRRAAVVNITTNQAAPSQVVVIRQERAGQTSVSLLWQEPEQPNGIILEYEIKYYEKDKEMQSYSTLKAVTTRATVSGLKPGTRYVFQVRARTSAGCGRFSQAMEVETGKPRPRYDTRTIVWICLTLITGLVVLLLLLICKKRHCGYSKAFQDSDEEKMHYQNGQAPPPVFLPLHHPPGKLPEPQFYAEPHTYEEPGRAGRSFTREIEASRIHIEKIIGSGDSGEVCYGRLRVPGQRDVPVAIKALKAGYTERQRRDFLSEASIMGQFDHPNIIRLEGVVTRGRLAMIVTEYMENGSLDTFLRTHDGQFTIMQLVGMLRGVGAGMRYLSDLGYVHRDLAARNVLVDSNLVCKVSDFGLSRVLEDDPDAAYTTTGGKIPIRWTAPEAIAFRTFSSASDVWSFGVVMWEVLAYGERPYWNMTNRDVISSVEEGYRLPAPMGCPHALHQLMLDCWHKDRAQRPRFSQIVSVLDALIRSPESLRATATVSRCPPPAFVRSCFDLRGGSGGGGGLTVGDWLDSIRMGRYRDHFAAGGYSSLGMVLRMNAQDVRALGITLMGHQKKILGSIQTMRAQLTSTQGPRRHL

[7] = molecular target: T2, Ephrin type-A receptor 8 (Homo sapiens); settings: at 10 µM
[8] = molecular target: T3, Ephrin type-B receptor 1 (Homo sapiens) (UniProt P54762); settings: at 1 µM
T3 sequence (whole entry): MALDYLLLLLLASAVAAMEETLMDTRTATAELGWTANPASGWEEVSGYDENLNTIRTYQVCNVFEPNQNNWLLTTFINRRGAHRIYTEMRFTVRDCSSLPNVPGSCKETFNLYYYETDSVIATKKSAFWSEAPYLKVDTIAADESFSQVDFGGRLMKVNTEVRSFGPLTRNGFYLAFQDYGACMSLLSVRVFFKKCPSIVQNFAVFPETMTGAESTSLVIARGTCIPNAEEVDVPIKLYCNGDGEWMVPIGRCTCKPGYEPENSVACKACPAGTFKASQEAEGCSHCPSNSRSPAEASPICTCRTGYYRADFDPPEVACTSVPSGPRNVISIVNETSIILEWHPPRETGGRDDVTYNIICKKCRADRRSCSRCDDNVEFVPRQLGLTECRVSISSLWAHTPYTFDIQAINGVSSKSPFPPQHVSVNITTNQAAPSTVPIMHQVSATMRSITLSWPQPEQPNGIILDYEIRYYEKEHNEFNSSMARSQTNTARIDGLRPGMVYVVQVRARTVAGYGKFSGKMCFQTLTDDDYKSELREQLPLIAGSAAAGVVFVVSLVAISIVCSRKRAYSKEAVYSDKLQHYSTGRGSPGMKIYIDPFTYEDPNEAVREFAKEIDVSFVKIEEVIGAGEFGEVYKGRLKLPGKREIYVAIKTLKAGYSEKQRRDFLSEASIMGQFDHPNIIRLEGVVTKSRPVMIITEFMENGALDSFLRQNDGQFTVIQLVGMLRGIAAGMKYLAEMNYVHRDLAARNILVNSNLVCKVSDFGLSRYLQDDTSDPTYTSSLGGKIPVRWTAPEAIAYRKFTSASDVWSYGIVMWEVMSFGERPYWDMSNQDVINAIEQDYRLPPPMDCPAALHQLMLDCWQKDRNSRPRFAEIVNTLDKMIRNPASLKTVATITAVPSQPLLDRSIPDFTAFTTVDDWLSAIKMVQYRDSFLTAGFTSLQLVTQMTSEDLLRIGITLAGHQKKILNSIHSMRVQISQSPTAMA

[9] = molecular target: T3, Ephrin type-B receptor 1 (Homo sapiens); settings: at 10 µM
[10] = molecular target: T4, Ephrin type-B receptor 3 (Homo sapiens) (UniProt P54753); settings: at 1 µM
T4 sequence (whole entry): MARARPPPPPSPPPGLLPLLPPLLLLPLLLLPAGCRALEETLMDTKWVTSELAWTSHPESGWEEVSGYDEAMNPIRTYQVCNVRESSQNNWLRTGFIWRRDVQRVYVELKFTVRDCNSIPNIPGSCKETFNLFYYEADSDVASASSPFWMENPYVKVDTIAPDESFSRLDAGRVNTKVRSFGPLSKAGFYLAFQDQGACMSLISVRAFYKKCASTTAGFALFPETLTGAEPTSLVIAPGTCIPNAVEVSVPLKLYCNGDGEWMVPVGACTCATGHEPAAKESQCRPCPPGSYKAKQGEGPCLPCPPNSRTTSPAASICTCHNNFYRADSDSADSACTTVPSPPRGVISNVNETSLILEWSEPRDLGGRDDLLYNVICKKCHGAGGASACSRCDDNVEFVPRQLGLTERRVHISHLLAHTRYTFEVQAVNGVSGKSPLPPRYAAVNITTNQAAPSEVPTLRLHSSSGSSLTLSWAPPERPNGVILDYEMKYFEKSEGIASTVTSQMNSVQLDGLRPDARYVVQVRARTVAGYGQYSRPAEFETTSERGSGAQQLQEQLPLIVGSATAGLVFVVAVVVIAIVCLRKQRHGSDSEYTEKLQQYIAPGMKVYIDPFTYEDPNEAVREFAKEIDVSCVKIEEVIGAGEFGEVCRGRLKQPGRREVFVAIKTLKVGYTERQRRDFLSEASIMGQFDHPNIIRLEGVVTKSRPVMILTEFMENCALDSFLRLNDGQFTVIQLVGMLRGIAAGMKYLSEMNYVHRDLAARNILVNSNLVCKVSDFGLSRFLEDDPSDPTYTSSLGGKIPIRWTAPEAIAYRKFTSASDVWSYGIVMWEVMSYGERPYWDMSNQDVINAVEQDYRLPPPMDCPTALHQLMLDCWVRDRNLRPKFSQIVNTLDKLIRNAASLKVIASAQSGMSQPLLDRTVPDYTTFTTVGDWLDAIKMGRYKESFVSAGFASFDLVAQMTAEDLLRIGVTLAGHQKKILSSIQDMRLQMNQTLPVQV

[11] = molecular target: T4, Ephrin type-B receptor 3 (Homo sapiens); settings: at 10 µM
[12] = molecular target: Receptor tyrosine-protein kinase erbB-4 (Homo sapiens) (UniProt Q15303); settings: at 1 µM
Chain of Receptor tyrosine-protein kinase erbB-4 (Homo sapiens) (Q15303 whole entry): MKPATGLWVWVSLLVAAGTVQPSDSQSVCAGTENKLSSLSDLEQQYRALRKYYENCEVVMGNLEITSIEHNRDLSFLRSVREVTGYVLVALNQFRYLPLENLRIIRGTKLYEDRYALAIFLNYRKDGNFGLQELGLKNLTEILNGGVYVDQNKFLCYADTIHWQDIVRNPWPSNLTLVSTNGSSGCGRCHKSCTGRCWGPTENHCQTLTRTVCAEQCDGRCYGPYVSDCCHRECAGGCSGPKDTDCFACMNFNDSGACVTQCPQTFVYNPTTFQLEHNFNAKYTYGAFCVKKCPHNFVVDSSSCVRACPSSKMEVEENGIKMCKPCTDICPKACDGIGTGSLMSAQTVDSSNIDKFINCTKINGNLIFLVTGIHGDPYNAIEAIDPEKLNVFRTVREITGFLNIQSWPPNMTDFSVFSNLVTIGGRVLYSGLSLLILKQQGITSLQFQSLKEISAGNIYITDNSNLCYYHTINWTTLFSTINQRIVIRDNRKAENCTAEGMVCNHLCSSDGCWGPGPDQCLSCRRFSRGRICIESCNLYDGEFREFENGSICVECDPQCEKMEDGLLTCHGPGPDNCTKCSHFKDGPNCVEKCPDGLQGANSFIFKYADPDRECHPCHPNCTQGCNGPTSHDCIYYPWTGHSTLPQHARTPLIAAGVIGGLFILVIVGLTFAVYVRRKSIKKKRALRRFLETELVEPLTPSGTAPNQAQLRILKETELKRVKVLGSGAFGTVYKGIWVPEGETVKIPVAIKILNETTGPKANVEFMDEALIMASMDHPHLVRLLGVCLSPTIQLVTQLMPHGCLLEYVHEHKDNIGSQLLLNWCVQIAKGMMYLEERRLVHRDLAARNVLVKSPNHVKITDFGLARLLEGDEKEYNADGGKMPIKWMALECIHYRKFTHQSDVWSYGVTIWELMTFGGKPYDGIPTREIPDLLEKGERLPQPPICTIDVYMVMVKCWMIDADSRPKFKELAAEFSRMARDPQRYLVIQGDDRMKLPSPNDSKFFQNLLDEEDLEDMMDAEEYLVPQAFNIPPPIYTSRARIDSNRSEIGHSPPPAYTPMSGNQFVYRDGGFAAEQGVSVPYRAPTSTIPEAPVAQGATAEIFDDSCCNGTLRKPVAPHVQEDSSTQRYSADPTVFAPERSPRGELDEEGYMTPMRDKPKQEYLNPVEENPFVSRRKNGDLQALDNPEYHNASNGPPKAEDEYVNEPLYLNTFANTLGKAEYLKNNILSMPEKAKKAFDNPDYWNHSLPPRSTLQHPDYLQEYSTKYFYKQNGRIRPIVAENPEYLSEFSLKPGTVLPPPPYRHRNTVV

[13] = molecular target: Receptor tyrosine-protein kinase erbB-4 (Homo sapiens) (UniProt Q15303); settings: at 10 µM
[14] = molecular target: Focal adhesion kinase 1 (Homo sapiens) (UniProt Q05397); settings: at 1 µM
Chain of Focal adhesion kinase 1 (Homo sapiens) (Q05397 2-1052 limits assumed): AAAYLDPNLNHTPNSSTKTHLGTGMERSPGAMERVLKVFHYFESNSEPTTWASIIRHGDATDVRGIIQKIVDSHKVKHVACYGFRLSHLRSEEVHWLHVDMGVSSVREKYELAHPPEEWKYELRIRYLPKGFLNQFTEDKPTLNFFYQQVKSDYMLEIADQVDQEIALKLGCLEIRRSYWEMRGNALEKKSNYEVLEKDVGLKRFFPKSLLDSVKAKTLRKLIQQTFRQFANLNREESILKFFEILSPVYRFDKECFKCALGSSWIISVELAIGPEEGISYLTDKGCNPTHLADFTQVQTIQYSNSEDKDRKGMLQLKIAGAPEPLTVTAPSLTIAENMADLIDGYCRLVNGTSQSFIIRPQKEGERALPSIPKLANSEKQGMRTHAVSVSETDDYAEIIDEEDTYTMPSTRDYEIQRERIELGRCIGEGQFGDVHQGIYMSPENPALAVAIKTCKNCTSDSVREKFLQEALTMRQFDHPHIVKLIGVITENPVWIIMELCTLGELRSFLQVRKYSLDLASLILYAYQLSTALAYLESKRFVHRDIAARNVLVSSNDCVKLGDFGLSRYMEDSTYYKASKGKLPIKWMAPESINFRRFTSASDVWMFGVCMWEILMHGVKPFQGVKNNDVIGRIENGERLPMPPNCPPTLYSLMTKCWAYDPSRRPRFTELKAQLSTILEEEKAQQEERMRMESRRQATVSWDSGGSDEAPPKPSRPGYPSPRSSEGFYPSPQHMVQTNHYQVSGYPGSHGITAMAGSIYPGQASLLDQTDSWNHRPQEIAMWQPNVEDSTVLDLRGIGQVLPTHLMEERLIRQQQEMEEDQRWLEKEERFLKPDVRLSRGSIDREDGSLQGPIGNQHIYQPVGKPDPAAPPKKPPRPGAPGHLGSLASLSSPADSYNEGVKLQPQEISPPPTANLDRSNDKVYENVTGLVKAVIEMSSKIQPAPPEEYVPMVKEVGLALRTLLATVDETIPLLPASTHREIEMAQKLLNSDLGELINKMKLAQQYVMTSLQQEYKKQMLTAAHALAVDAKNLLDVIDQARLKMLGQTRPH

[15] = molecular target: Ephrin type-A receptor 5 (Homo sapiens) (UniProt P54756); settings: at 10 µM
[16] = molecular target: T5, Ephrin type-B receptor 2 (Homo sapiens) (UniProt P29323); settings: at 1 µM
T5 sequence (whole entry): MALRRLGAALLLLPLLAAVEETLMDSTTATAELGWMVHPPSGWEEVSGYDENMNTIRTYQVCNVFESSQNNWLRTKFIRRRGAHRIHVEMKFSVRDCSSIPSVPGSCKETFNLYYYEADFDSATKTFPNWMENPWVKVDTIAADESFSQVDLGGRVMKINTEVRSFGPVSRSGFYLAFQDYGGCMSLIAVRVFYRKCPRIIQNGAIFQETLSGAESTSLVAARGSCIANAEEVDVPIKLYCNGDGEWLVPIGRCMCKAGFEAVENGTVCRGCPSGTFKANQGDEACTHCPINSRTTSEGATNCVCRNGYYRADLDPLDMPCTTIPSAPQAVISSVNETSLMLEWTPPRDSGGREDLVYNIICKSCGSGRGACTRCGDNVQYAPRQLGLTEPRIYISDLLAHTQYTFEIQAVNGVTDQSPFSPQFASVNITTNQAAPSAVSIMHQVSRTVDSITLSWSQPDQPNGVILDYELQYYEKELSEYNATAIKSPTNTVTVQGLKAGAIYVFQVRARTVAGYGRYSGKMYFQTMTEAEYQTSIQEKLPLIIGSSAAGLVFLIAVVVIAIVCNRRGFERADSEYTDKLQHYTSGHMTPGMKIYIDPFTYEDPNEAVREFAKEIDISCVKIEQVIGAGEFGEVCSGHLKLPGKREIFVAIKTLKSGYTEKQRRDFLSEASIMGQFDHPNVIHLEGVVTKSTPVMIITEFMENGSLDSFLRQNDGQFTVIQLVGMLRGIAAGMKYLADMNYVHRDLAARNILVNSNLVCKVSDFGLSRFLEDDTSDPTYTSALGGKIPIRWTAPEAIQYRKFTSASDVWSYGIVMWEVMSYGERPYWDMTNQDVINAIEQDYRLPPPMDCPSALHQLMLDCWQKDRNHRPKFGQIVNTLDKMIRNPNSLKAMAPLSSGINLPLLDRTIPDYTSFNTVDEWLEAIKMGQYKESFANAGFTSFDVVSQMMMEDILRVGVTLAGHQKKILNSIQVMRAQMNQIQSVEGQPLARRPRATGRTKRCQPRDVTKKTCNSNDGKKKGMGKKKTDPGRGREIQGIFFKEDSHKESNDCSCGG

[17] = molecular target: T6, Ephrin type-B receptor 4 (Homo sapiens) (UniProt P54760); settings: at 1 µM
T6 sequence (whole entry): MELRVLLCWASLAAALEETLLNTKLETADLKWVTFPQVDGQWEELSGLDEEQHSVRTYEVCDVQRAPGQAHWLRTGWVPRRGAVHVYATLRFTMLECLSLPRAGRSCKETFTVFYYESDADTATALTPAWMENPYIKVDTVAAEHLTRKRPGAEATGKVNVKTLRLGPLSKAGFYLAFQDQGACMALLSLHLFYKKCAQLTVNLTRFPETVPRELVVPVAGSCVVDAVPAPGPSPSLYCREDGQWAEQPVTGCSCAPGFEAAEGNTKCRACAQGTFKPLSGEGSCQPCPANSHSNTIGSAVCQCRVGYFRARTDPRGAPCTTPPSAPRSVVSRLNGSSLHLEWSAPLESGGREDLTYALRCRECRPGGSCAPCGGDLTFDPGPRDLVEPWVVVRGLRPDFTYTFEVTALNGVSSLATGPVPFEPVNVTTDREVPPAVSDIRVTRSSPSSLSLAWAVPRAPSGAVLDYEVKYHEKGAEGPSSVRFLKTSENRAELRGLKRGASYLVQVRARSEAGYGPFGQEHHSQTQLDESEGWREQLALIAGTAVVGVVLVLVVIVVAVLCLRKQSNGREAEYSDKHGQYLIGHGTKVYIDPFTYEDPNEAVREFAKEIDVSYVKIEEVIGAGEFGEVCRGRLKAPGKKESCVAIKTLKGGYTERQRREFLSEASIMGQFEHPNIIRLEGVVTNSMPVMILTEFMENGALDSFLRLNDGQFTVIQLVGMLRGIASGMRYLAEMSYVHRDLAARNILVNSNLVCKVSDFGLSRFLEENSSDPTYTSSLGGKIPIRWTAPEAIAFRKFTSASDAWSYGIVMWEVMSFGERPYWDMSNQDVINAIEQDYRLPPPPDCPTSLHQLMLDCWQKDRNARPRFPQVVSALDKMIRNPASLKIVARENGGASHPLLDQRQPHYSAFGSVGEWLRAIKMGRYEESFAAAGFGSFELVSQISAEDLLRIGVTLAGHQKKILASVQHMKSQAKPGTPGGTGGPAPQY

O=C1Nc2ccc(Cl)cc2/C1=C/c1cc(Cl)c(O)c(Cl)c1
residual activity [1]: 54%
residual activity [2]: 99%
residual activity [3]: 90%
residual activity [4]: 92%
residual activity [5]: 71%
residual activity [6]: 90%
residual activity [7]: 79%
residual activity [8]: 94%
residual activity [9]: 86%
residual activity [10]: 113% (inactive)
residual activity [11]: 115%
residual activity [12]: 91%
residual activity [13]: 76%
residual activity [14]: 115%

O=c1cc(N2CCNCC2)oc2c(-c3ccccc3)cccc12
residual activity [1]: 77%
residual activity [15]: 103%
residual activity [4]: 98%
residual activity [5]: 88%
residual activity [6]: 102%
residual activity [7]: 100%
residual activity [8]: 100%
residual activity [9]: 105%
residual activity [16]: 103%
residual activity [17]: 97%
residual activity [12]: 95%
residual activity [13]: 73%
residual activity [14]: 105%
